The text below walks through data of PubChem BioAssay.

Assay [1] can be described thus: inhibitors of TNFa-induced NFkB p65 translocation, primary screen, imaging, HUVEC, MLSMR starter and 10KST1 sets (AID 438;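 active = inhibition above 20% together with a positive visual image hit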;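 note: compound added about 3h40 before a 20 min TNFalpha stimulation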;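 for inhibition: signal is the nuclear over cytoplasmic p65 intensity ratio per well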). The settings on record: HUVEC TNFa-induced p65 nuclear translocation; cell count: measured here: nuclei count (cytotoxicity indicator), at 2.08 µM; inhibition: at 2 µM, stronger effect = higher value, 0% TNFa-plus-vehicle, 100% no-TNFa wells.
Assay [2] in a line: reduction of polyQ htt aggregates in cells – imaging, exon1htt(103Q)mCFP cells, high-content imaging, primary screen (AID 483;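 active = visual image review flags a hit and inhibition of aggregation exceeds 20%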;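 note: compound exposure lasted 3 days before fixation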;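 for nuclei count: percent of the per-plate median nuclei count of sample wells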). The note with it: exon1htt(103Q)mCFP cell line, aggregate imaging, at 2 µM; inhibition of aggregation: stronger effect = higher value; nuclei count: measured here: cell count, toxicity.
A short description of assay [3]: endothelial E-selectin expression blockers – imaging, HUVEC, immunofluorescence, MLSMR starter and 10KST1 sets, primary screen (AID 487;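 active = visually confirmed hit in the image check and inhibition above 20%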;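 for inhibition: signal is fraction of cell area covered by stained E-selectin grains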;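 for nuclei count: 100% = median nuclei count of all wells on the same plate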). The settings on record: HUVEC TNFalpha-induced E-selectin immunofluorescence imaging, at 2 µM; inhibition: stronger effect = higher value; nuclei count: measured here: cell number, toxicity.
Assay [4] concerns the target Voltage-gated potassium channel subunit beta-2 (Rattus norvegicus) (UniProt P62483). The assay can be described thus: inhibitors of rat Kvbeta2 reductase activity – biochemical, NADPH fluorescence, primary screen (AID 622;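 active = fluorescence slope higher than the sample average by over 3 SD, cut at about -0.22 in these data, passing the limit was not always enough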;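 note: slope of raw intensity against log time taken from 70 to 1610 s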). The note with it: recombinant KvBeta, 4-cyanobenzaldehyde reduction, at 10 µM, stronger effect = higher value.
For assay [5] the target is unchanged. The assay is described as follows: enhancers of rat Kvbeta2 NADPH turnover – biochemical, NADPH fluorescence, primary screen (AID 623;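 active = NADPH fluorescence slope more negative than the mean of all samples by about 3 SD, 99.7% confidence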;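 note: fluorescence intensity change per second fitted from 20 to 320 s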). The settings on record: Recombinant KvBeta, NADPH fluorescence decrease slope, 10 min; at 10 µM; stronger effect = lower value.
Assay [6] has as its target Alpha-2C adrenergic receptor (Homo sapiens) (UniProt P18825). The assay is described as follows: compounds altering alpha2C-coupled GIRK flux – cell-based, HEK293 alpha2C/GIRK1/2, thallium flux, primary screen (AID 624).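 Note: slope of fluorescence ratio to pre-addition baseline per second over 15 to 24 s.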 The note with it: thallium flux BTC fluorescence, at 10 µM, actives lie on both sides.
Assay [7] can be described thus: blockers of RIG-like receptor reporter activation – cell-based, Sendai virus stimulus, luciferase, 10K MLSCN set, TLR/RLR signaling modifier project, primary screen (AID 602276;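 active = inhibition at or above 50% at 10 µM; inactive = inhibition below 50%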;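 note: firefly luciferase from ISG56 promoter only with Renilla not read in this screen; 0% = Sendai virus plus DMSO and 100% = medium plus DMSO without virus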). The note with it: HEK293 RL24 IRF3 luciferase reporter, at 10 µM, stronger effect = higher value. (In general: A reporter such as luciferase makes a cellular process visible.)
The nature of assay [8]: TLR3 IRF3 reporter activation blockers – cell-based, poly I:C stimulus, luciferase, 10K MLSCN set, primary screen (AID 602277;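 active = inhibition of the reporter signal at or above 50%; inactive = inhibition below 50%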). The note with it: HEK293-TLR3 RL24 IRF3 luciferase reporter, at 10 µM, stronger effect = higher value.

The source made the active and inactive calls.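 Rule for the calls, unless noted: active = fluorescence slope after compound addition differing from the mean of all screened samples at 99.7% confidence, in either direction; inactive = the rest.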

Sequence of Alpha-2C adrenergic receptor (Homo sapiens) (P18825 whole entry, looked up): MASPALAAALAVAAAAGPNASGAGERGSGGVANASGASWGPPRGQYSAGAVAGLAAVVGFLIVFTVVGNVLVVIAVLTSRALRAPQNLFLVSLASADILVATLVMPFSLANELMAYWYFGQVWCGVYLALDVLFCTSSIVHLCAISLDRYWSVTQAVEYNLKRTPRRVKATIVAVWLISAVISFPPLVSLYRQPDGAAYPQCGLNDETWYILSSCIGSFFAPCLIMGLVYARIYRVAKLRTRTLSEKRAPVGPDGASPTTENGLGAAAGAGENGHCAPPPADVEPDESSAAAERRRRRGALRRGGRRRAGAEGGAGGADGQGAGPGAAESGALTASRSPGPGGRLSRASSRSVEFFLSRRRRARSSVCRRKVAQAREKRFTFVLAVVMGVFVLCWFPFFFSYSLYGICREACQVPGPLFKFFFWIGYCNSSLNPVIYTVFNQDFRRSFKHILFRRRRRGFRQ
Sequence of Voltage-gated potassium channel subunit beta-2 (Rattus norvegicus) (P62483 whole entry, looked up): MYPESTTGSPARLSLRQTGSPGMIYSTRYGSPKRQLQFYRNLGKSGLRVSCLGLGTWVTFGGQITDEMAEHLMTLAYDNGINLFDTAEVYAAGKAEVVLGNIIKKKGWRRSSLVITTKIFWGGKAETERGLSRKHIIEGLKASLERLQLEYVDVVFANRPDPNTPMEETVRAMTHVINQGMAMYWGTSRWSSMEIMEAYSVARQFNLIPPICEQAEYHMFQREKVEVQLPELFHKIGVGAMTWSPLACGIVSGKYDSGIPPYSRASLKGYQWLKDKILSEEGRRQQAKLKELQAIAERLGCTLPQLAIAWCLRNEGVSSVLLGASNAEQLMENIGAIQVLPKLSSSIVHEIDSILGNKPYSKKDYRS

Usually inhibition stands for the drop in the measured response relative to a control, in per cent. On to `O=C(CNc1ccc(Oc2ccccc2)cc1)N1CCOCC1`, for which the cell count in assay [1] stood at 622. For the same compound, the inhibition is -26.3% (inactive) in assay [1], -25.6% (inactive) in assay [3], 18.1% (inactive) in assay [7] and 3.08% (inactive) in assay [8]. Further, in assay [2], the inhibition of aggregation was 2.1% (inactive). For the same compound, the nuclei count in assay [2] came out at 103%; in assay [3] it was 97.4%. Moreover, the fluorescence slope in assay [4] was -0.541 (inactive). For the same compound, the NADPH fluorescence slope in assay [5] is -0.000138 (inactive). In addition, the slope in assay [6] was 0.00652 (inactive).
For `CCn1c(C(=O)N2CCCC(C(=O)NCCCc3ccccc3)C2)cc2sccc21` (centres undefined), the cell count in assay [1] came out at 618. Besides, the inhibition in assay [1] is -12% (inactive); in assay [3] it was -19.4% (inactive); in assay [7], -0.231% (inactive); in assay [8], -1.26% (inactive). For the same compound, the inhibition of aggregation in assay [2] was 40.9% (active). Besides, the nuclei count in assay [2] was determined as 123%; in assay [3], 104%. Also, in assay [4], the fluorescence slope is -0.583 (inactive). Also, the NADPH fluorescence slope in assay [5] is -1.2e-05 (inactive). In assay [6], the slope was 0.00576 (inactive).
Regarding `COc1ccccc1S(=O)(=O)Cc1ccc(C(=O)NCCN2CCCCCC2)o1`, the cell count in assay [1] turned out to be 522. Moreover, the inhibition is 13.4% (inactive) in assay [1], 9% (inactive) in assay [3], 11% (inactive) in assay [7] and 39.3% (inactive) in assay [8]. Besides, the inhibition of aggregation in assay [2] was 15.2% (inactive). The nuclei count in assay [2] came to 91.6%; in assay [3], 81.1%. In addition, in assay [4], the fluorescence slope is -0.588 (inactive). In addition, the NADPH fluorescence slope in assay [5] was -3.5e-05 (inactive). In addition, the slope in assay [6] is 0.00667 (inactive).
For the compound `O=C(O)c1cccc(S(=O)(=O)N2CCOCC2)c1`, the cell count in assay [1] turned out to be 378. Besides, the inhibition in assay [1] was -0.6% (inactive); in assay [3], 20.2% (inactive); in assay [7], -16% (inactive); in assay [8] it was -15.1% (inactive). Further, in assay [2], the inhibition of aggregation was 12.5% (inactive). For the same compound, the nuclei count in assay [2] is 95.2%; in assay [3], 99.4%. The fluorescence slope in assay [4] is -0.472 (inactive). For the same compound, in assay [5], the NADPH fluorescence slope is -0.000388 (inactive). Also, in assay [6], the slope was 0.00562 (inactive).
Regarding `CCOc1cccc(C(=O)N2CCCCC2c2cccnc2)c1` (centres undefined), the cell count in assay [1] came out at 269. The inhibition is -0.4% (inactive) in assay [1], -148% (inactive) in assay [3], 9.72% (inactive) in assay [7] and 19.7% (inactive) in assay [8]. Moreover, in assay [2], the inhibition of aggregation was -24.6% (inactive). In addition, the nuclei count in assay [2] came out at 95.1%; in assay [3] it was 101%. Moreover, the fluorescence slope in assay [4] is -0.526 (inactive). The NADPH fluorescence slope in assay [5] is -4.2e-05 (inactive). Further, the slope in assay [6] was 0.00421 (inactive).
For the compound `C=Cn1nc(C)c2ccccc2c1=O`, the cell count in assay [1] turned out to be 655. Further, the inhibition was -2.6% (inactive) in assay [1], -27.2% (inactive) in assay [3], 3.73% (inactive) in assay [7] and 1.18% (inactive) in assay [8]. Moreover, the inhibition of aggregation in assay [2] was 16.4% (inactive). Besides, the nuclei count came to 114% in assay [2] and 137% in assay [3]. Moreover, the fluorescence slope in assay [4] is -0.344 (inactive). In addition, in assay [5], the NADPH fluorescence slope is -2.7e-05 (inactive). In assay [6], the slope is 0.00755 (inactive).
`COc1ccc(C)cc1NC(=O)COCC(=O)O`: in assay [1], the cell count came to 710. For the same compound, the inhibition in assay [1] is -28.6% (inactive); in assay [3], -22.9% (inactive); in assay [7] it was -0.927% (inactive); in assay [8] it was 9.35% (inactive). Besides, the inhibition of aggregation in assay [2] is 4.1% (inactive). For the same compound, the nuclei count in assay [2] worked out at 100%; in assay [3], 102%. For the same compound, in assay [4], the fluorescence slope was -0.605 (inactive). Also, in assay [5], the NADPH fluorescence slope is -1.6e-05 (inactive). The slope in assay [6] is 0.00568 (inactive).
As to `O=C(CSc1nnc(Cc2cc(=O)[nH]c(=O)[nH]2)n1-c1ccccc1)NCC1CCCO1` (centres undefined), the cell count in assay [1] was determined as 398. For the same compound, the inhibition was 1.1% (inactive) in assay [1], 5.7% (inactive) in assay [3], 10.3% (inactive) in assay [7] and 21.2% (inactive) in assay [8]. In addition, the inhibition of aggregation in assay [2] was -3.9% (inactive). Besides, the nuclei count turned out to be 110% in assay [2] and 102% in assay [3]. Besides, in assay [4], the fluorescence slope is -0.373 (inactive). The NADPH fluorescence slope in assay [5] was 3.5e-05 (inactive). Moreover, the slope in assay [6] was 0.00598 (inactive).
Turning to `O=C1N=C(N2CCOCC2)CS1`, the cell count in assay [1] is 309. The inhibition in assay [1] is 3.4% (inactive); in assay [3], 36% (inactive); in assay [7], 6.09% (inactive); in assay [8], 10.7% (inactive). For the same compound, the inhibition of aggregation in assay [2] was -6.9% (inactive). Further, the nuclei count in assay [2] worked out at 90.7%; in assay [3] it was 95.1%. The fluorescence slope in assay [4] is -0.519 (inactive). Also, the NADPH fluorescence slope in assay [5] is -1.2e-05 (inactive). The slope in assay [6] is 0.00426 (inactive).
Regarding `N#CC1=C(N)N(c2ccc(Oc3ccccc3)cc2)C(=O)C1`, the cell count in assay [1] stood at 546. The inhibition in assay [1] is -3.8% (inactive); in assay [3] it was -5.8% (inactive); in assay [7], 5.59% (inactive); in assay [8], -5.96% (inactive). Also, the inhibition of aggregation in assay [2] was -0.2% (inactive). Further, the nuclei count in assay [2] is 119%; in assay [3], 128%. Also, the fluorescence slope in assay [4] is -0.481 (inactive). For the same compound, the NADPH fluorescence slope in assay [5] was -5.5e-05 (inactive). Also, the slope in assay [6] was 0.00638 (inactive).
On to `O=C(c1ccco1)N1CCN(c2ccc(Cl)cc2)CC1`, for which, in assay [1], the cell count came out at 173. The inhibition is -5.1% (inactive) in assay [1], 12.5% (inactive) in assay [3], -73.4% (inactive) in assay [7] and -172% (inactive) in assay [8]. Besides, the inhibition of aggregation in assay [2] was -6.3% (inactive). For the same compound, the nuclei count in assay [2] worked out at 82.3%; in assay [3], 93%. Moreover, the fluorescence slope in assay [4] was -0.467 (inactive). Moreover, the NADPH fluorescence slope in assay [5] was 7.7e-05 (inactive). Also, in assay [6], the slope is 0.00616 (inactive).
With `CCN(CC)C(=O)C1CCCN(Cc2ccc(N(C)C)cc2)C1` (centres undefined), in assay [1], the cell count is 376. The inhibition in assay [1] is 0% (inactive); in assay [3], -48.8% (inactive); in assay [7] it was 17.9% (inactive); in assay [8], 26.8% (inactive). In addition, the inhibition of aggregation in assay [2] is -25.6% (inactive). Also, the nuclei count in assay [2] amounted to 99%; in assay [3], 124%. In assay [4], the fluorescence slope was -0.462 (inactive). Further, the NADPH fluorescence slope in assay [5] was 7.7e-05 (inactive). Further, in assay [6], the slope is 0.00605 (inactive).
Consider `CCc1ccccc1OCCCCCNCCO`, for which, in assay [1], the cell count was found to be 459. Further, the inhibition in assay [1] was 3.9% (inactive); in assay [3], 53% (inactive); in assay [7], 10.8% (inactive); in assay [8], 31.9% (inactive). Further, the inhibition of aggregation in assay [2] was 28.4% (inactive). The results for the nuclei count in assay [2] and in assay [3] were 87.2% and 85.2%, respectively. Further, the fluorescence slope in assay [4] is -0.303 (inactive). In addition, the NADPH fluorescence slope in assay [5] is -1e-05 (inactive). In addition, the slope in assay [6] was 0.00576 (inactive).
Regarding `CC(C)Cn1c(=O)c(C(=O)Nc2ccccc2S(N)(=O)=O)c(O)c2ccccc21`, the cell count in assay [1] amounted to 740. Moreover, the inhibition in assay [1] is -1% (inactive); in assay [3], 60.6% (active); in assay [7], -1.36% (inactive); in assay [8], -18.4% (inactive). Besides, the inhibition of aggregation in assay [2] is -9.5% (inactive). Moreover, the nuclei count in assay [2] was 99.4%; in assay [3], 92.3%. Also, the fluorescence slope in assay [4] was -0.393 (inactive). For the same compound, the NADPH fluorescence slope in assay [5] is -3.1e-05 (inactive). In addition, in assay [6], the slope is 0.00741 (inactive).
